Assay results published in PubChem BioAssay AID1903 (Southern Research Specialized Biocontainment Screening …, 2009).
Screen size: about 310,000 compounds; about 1,200 (0.39%) were called active. The rule behind the calls is not given here. The list is a sample of the results. Entries with a potency or affinity are not part of this list.

molecular target: Large T antigen (Simian virus 40) (UniProt P03070); assay: SV40 large T antigen inhibitors, biochemical (AID 1903); conditions: SV40 large T antigen ATPase/helicase inhibition assay; at 20 µM; stronger effect = higher value
Sequence (P03070 whole entry, looked up): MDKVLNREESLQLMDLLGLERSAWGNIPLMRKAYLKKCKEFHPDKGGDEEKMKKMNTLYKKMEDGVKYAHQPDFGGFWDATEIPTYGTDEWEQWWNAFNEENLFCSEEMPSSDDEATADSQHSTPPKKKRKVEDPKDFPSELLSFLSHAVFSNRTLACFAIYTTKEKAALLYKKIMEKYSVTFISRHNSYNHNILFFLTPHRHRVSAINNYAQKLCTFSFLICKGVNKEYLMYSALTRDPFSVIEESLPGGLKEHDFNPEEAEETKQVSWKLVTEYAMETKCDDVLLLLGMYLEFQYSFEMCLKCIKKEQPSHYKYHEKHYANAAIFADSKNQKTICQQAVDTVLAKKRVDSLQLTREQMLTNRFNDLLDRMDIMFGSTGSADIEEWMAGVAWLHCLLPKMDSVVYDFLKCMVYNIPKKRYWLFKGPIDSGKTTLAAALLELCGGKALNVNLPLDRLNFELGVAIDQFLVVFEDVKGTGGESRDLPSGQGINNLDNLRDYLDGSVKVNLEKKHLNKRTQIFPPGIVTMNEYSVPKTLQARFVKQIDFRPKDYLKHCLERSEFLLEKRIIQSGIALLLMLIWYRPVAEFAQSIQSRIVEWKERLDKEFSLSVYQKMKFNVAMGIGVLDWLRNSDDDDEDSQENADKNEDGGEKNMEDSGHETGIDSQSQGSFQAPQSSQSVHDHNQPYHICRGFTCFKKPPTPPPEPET

inhibition, inactive:
Cc1csc2nc(CSc3nc4ccccc4o3)c(Br)n12 1.48%
Cc1c[n+]([O-])n(-c2ccc(C(=O)O)cc2)n1 2.23%
O=C(c1cc(=O)c2ccccc2o1)N1CCN(c2cccc(Cl)c2)CC1 8.8%
CC(=O)c1cccc(NS(=O)(=O)N2CCOCC2)c1 9.29%
O=C(CCCc1ccccc1)Nc1cccnc1Cl 10%
O=C(c1c(Cl)cccc1Cl)N1CCN(c2cccc3[nH]ccc23)CC1 23.6%
O=[N+]([O-])c1cccc(CN2CCN(c3cccc4[nH]ccc34)CC2)c1 27.1%
Cc1ccc(S(=O)(=O)N2CCC(C(=O)NNC(=O)c3ccc(F)cc3)CC2)cc1 7.95%
Cc1ccc(C)c(CSc2nnc(-c3ccccn3)n2N)c1 4.69%
COc1ccccc1-n1c(=O)c2c3c(sc2n2c(=S)[nH]nc12)CCC3 30.3%
CCSc1nnc2n(-c3ccc(OC)cc3)c(=O)c3c4c(sc3n12)CCCC4 2.78%
Cc1cccc(-n2c(=O)c3c4c(sc3n3c(=S)[nH]nc23)CCC4)c1 34.1%
Cc1nnc2n(-c3ccccc3)c(=O)c3c4c(sc3n12)CCCC4 4.53%
CSc1nnc2n(-c3ccccc3)c(=O)c3c4c(sc3n12)CCC4 3.42%
COc1ccc(-n2c(=O)c3c4c(sc3n3c(=S)[nH]nc23)CCCC4)cc1 2.8%
COc1ccccc1C1(O)C(=O)Nc2ccc(C)cc21 (stereo unspecified) 9.43%
CS(=O)(=O)N1CCN(c2ncnc3c2cnn3-c2ccccc2)CC1 1.55%
CC1=CC(=C(C#N)C#N)C=C(C)N1CCN1CCN(C(=O)Nc2ccc(Cl)c(Cl)c2)CC1 3.99%
Cc1ccc(C)n1-c1sc2c(c1C#N)CCCC2 7.49%
Cc1cc(/C=C2/NC(=O)NC2=O)c(C)n1-c1sc2c(c1C#N)CCCC2 17.3%
CCOC(=O)N1CCC(N2CCN(S(=O)(=O)c3ccc(OC)cc3)CC2)CC1 4.73%
COc1ccc(OC)c(-n2c(SCC(=O)Nc3cc(C)on3)nnc2-c2c[nH]c3ccccc23)c1 -1.81%
CCN1CC2([N+](=O)[O-])CC=C(OC)C([N+](=O)[O-])(C1)C2 (stereo unspecified) -0.47%
CN(C)Cc1nc2ccccc2c(=O)n1CC#N 8.3%
N#CCn1c(Cc2ccccc2)nc2ccccc2c1=O 10.6%
O=Cc1cn(-c2ccccc2)nc1-c1ccc(F)cc1 3.65%
